The list shows a part of the results. Activity calls are given as the source filed them.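 The calls were made as follows, unless noted: active = GFP signal as percent of the solvent control above about 150%, meaning raised reporter expression (limit read from the data); inconclusive = fewer than 70 cells counted in the well; inactive = the rest.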
How the values were obtained:
[1] = LAP4-GFP expression modulators in yeast, confirmation, cell-based, second cherry pick, flow cytometry (AID 2621);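 also: ratio of well median GFP fluorescence to plate DMSO mean so 100% = DMSO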; details: S. cerevisiae LAP4-GFP strain, 3 h, at 10 µM, stronger effect = higher value
[2] = modulators of MEP2-GFP levels in yeast, confirmation, S. cerevisiae, flow cytometry GFP, second cherry picks (AID 2622;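 active = GFP signal above 150% of the solvent control wells, that is a rise of more than half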;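 also: median channel GFP fluorescence of all gated yeast cells per well; ratio of median GFP to plate DMSO average so 100% = DMSO level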); details: S. cerevisiae MEP2-GFP strain, 3 h, at 10 µM, stronger effect = higher value
[3] = RPL19A-GFP modulators in TOR pathway yeast, confirmation, cell-based, S. cerevisiae, flow cytometry, second cherry pick (AID 2623;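 active = under 65% GFP response relative to DMSO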;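 also: median GFP channel fluorescence per well over the all cells gate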); details: S. cerevisiae RPL19A-GFP strain, 3 h, at 10 µM, stronger effect = lower value, 100% means same as DMSO wells
[4] = modulators of CIT2-GFP expression in yeast, confirmation, flow cytometry, second cherry pick, single plex (AID 2624;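 active = GFP response vs DMSO above about 150%, limit read from the data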;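 also: median green fluorescence per well over all gated yeast cells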); details: S. cerevisiae CIT2-GFP strain, 3 h, at 10 µM, stronger effect = higher value, DMSO control wells read 100%
[5] = AGP1-GFP expression modulators, hit retest, confirmation, cell-based, flow cytometry, S. cerevisiae, cherry pick set 2 (AID 2643;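 active = over 150 percent of DMSO response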;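 also: median GFP channel fluorescence over all cells without mother daughter split; sample median GFP divided by mean DMSO control so 100% equals DMSO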); details: S. cerevisiae AGP1-GFP strain, 3 h, at 10 µM, stronger effect = higher value
[6] = inhibitors of CD8+ T cell-vesicle binding, pilot screen, LFA-1/ICAM-1 modulator project, MLPCN validation set, flow cytometry (AID 2523;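 active = response below a set limit, under 55% cells CD8-positive and vesicle-bound, and CD8 cells' 90th-percentile brightness under 279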;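 as to vesicle binding response: mean PE anti-B7-1 fluorescence of CD8+ cells relative to row control; 100% = QL9-loaded vesicles with DMSO vehicle in the same plate row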); details: 2C mouse CD8+ T cells, at 7 µM, stronger effect = lower value; double positive events: measured here: CD8+/vesicle+ event percentage
[7] = target: Integrin beta-1 (Homo sapiens) + Integrin alpha-4 (Homo sapiens) (UniProt P13612+P05556); experiment: inhibition of HUTS-21 binding to VLA-4, pilot screen, VLA-4 allosteric modulator project, U937 cells, HUTS-21 mAb, flow cytometry, validation set (AID 2674;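 active = inhibition above 50%, about 3 SD of the validation set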;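 also: antibody binding induced by the VLA-4 ligand LDV present at three times its Kd; 0% = LDV ligand with antibody and no compound and 100% = antibody without LDV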); details: HUTS-21 LIBS mAb binding, at 6.7 µM, stronger effect = higher value, binding induced by LDV ligand
Chain of Integrin beta-1 (Homo sapiens) + Integrin alpha-4 (Homo sapiens) (P05556 whole entry, looked up): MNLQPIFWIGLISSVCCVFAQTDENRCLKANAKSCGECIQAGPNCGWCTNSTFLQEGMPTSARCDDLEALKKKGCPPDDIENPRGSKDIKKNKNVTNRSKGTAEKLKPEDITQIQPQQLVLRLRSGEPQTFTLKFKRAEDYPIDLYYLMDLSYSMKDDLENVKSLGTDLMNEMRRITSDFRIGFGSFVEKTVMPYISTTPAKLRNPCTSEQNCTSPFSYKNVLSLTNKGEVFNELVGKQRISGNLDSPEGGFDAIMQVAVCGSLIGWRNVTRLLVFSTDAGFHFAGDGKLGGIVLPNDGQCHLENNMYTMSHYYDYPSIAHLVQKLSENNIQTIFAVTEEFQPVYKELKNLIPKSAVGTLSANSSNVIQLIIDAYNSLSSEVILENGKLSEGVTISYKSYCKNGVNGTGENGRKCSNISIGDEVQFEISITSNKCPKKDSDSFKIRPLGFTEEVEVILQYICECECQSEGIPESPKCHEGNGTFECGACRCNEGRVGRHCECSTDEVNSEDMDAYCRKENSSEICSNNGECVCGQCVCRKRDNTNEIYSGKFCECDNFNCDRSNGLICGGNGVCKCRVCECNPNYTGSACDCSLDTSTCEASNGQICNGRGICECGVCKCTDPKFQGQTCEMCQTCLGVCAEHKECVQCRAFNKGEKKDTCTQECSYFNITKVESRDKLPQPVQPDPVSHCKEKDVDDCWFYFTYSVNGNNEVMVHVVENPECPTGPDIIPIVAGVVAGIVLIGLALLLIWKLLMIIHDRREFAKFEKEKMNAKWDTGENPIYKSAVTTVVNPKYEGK
Chain of Integrin beta-1 (Homo sapiens) + Integrin alpha-4 (Homo sapiens) (P13612 whole entry, looked up): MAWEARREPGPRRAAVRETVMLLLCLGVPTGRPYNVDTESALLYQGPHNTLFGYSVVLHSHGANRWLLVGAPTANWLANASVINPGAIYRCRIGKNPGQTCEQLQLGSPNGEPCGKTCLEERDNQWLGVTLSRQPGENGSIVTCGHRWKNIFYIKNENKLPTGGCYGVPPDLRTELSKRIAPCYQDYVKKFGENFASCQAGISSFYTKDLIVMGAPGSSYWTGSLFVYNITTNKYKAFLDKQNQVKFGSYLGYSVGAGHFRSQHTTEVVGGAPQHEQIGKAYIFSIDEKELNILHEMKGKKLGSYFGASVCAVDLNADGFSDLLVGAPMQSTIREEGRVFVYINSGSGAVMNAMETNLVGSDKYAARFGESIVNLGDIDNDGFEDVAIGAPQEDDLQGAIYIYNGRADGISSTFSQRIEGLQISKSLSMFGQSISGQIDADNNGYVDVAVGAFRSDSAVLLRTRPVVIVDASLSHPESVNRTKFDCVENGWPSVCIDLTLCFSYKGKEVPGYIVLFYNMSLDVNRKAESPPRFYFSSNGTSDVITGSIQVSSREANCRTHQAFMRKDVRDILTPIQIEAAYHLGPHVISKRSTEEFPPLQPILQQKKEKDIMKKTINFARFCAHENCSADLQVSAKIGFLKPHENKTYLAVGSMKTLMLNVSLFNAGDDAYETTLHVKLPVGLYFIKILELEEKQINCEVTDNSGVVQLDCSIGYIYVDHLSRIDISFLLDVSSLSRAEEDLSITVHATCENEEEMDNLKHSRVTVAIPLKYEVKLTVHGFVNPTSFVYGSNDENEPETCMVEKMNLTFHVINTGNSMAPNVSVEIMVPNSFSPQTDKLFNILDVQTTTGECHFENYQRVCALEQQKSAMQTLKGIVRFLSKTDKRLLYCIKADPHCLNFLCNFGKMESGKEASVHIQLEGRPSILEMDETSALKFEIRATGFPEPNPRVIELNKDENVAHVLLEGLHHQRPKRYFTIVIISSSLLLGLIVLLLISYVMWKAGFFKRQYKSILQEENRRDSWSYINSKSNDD

[8] = target: Beta-adrenergic receptor kinase 1 (Homo sapiens) (UniProt P25098); experiment: GRK2 binders displacing RNA aptamer, biochemical, validation, human GRK2, bead flow cytometry (AID 488806;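 active = aptamer binding inhibition above 30%, about 3 SD of noise from non-fluorescent compounds; inactive = inhibition at or below 30%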); details: bead-bound GRK2, FAM-aptamer displacement, at 10 µM, stronger effect = higher value
Chain of Beta-adrenergic receptor kinase 1 (Homo sapiens) (P25098 whole entry, looked up): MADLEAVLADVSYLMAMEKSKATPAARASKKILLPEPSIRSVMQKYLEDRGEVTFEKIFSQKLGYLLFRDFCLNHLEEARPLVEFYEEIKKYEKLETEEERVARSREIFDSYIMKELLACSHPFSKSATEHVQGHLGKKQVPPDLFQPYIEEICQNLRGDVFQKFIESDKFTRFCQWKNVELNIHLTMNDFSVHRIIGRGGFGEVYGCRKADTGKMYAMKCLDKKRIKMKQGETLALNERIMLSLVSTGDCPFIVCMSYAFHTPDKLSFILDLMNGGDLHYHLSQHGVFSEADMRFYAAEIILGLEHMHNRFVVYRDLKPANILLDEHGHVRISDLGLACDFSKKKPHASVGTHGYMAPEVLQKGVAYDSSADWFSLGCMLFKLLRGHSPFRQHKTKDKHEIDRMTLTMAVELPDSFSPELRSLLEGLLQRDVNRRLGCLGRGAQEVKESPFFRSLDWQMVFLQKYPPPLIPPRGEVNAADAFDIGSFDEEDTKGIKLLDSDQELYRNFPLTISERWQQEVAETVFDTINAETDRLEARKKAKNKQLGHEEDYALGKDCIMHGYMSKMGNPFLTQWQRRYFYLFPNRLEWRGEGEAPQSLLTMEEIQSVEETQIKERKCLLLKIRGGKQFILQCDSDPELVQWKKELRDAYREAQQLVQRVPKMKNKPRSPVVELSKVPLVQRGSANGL

[9] = target: Beta-2 adrenergic receptor (Homo sapiens) (UniProt P07550); experiment: beta2AR agonists driving receptor internalization, pilot screen, cell-based, FAP fluorogen, flow cytometry, validation set (AID 504459;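 active = percent response above 42, roughly 3 SD of non-fluorescent test compounds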;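 also: agonist-driven loss of surface beta2AR via internalization measured by FAP dye flow cytometry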); details: Am2.2-beta2AR cells, FAP surface receptor flow cytometry; at 10 µM; stronger effect = higher value
Chain of Beta-2 adrenergic receptor (Homo sapiens) (P07550 whole entry, looked up): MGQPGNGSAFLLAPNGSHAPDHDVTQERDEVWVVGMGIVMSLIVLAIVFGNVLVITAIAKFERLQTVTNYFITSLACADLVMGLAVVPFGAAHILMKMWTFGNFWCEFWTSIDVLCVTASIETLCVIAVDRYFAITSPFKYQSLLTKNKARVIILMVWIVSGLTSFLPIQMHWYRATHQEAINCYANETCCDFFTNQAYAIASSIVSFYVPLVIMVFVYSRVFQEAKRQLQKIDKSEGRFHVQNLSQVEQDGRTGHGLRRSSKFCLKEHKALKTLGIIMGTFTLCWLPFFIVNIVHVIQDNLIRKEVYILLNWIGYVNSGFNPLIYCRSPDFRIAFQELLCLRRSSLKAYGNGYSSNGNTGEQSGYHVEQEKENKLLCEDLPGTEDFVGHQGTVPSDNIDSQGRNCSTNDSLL

[10] = target: AP-2 complex subunit beta (Homo sapiens) (UniProt P63010); experiment: inhibitors of arrestin peptide binding to AP2, pilot screen, biochemical, validation set, GST-AP2 beads, flow cytometry (AID 504541;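 active = inhibition above 54%, about 3 SD of non-fluorescent compounds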;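 also: AP2 carries R879A mutation and is captured from E. coli lysate; bead-bound FITC arrestin peptide fluorescence measuring arrestin peptide binding to AP2; 0% = DMSO wells and 100% = excess unlabeled arrestin peptide control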); details: FITC arrestin peptide, at 10 µM, stronger effect = higher value, AP2 beta2 appendage fragment, R879A mutant
Chain of AP-2 complex subunit beta (Homo sapiens) (P63010 whole entry, looked up, the tested form may be a part, one chain of several): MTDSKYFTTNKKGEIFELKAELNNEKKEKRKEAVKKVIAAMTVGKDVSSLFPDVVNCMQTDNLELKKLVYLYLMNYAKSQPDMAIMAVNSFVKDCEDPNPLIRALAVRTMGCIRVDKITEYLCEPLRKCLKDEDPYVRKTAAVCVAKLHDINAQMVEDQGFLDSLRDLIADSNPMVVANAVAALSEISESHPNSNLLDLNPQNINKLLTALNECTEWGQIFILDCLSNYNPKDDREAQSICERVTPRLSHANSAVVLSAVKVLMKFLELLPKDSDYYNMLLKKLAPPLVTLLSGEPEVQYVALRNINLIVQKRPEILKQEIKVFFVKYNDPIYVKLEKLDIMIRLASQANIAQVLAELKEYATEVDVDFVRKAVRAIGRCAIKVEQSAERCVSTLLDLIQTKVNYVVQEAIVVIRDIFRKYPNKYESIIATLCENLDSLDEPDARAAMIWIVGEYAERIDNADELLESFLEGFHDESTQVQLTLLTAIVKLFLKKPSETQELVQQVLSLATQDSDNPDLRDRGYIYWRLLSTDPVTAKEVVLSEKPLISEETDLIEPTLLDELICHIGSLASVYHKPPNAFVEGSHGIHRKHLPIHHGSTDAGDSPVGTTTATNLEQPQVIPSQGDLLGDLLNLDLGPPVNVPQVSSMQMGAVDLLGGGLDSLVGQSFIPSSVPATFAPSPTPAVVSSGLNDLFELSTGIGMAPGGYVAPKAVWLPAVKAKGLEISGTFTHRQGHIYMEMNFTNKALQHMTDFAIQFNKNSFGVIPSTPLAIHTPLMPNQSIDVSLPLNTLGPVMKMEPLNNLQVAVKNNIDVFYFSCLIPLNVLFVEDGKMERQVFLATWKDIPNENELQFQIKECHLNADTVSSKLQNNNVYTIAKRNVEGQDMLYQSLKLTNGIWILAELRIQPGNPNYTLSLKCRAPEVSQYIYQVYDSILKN

[11] = yeast V-ATPase proton transport modulators, S. cerevisiae, pHLuorin, HTS validation (AID 504600; in the data active = response above about 15%;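 also: plate controls were DMSO for no effect and reference compound for full effect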); details: S. cerevisiae pHLuorin cytosolic pH, at 10 µM, stronger effect = higher value
[12] = system: anti-desmoglein-3 scFv antibody binding to human DSG3; experiment: inhibitors of anti-DSG3 scFv binding to DSG3, pilot screen, biochemical, validation compound set, bead-based, flow cytometry (AID 588368;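 active = binding below the plate cutoff, the plate median minus 3 SD, with a reading above zero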;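 also: signal is the median channel fluorescence of bead-bound GFP antibody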); details: Protein G beads, DSG3-Fc, scFv-GFP binding, at 10 µM, stronger effect = lower value
[13] = inhibitors of fungal efflux pumps CDR1, CDR2, MDR1, pilot screen, validation compound set, multiplex, phenotypic (AID 588506;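 active = efflux inhibition above 0.42, the validation set average plus 4 SD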;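 also: Nile Red retained in cells so higher fluorescence means more efflux inhibition; 0 = negative control wells and 1 = enniatin B 25 µM full block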); details: S. cerevisiae pump-expressing triplex, Nile Red efflux flow cytometry; at 10 µM; stronger effect = higher value; the pumps come from Candida albicans
[14] = target: ATP-binding cassette sub-family B member 6 (Homo sapiens) (UniProt Q9NP58); experiment: ABCB6 transporter inhibitors, pilot screen, K562-ABCB6 cells, flow cytometry, validation set (AID 588550;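 active = inhibition above the screen-wide mean plus 3 SD, about 51%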;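 also: 0% = DMSO wells and 100% = benzethonium chloride 70 µM positive control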); details: K562-ABCB6 porphyrin accumulation, 1 h, at 10 µM, stronger effect = higher value
Chain of ATP-binding cassette sub-family B member 6 (Homo sapiens) (Q9NP58 whole entry, looked up): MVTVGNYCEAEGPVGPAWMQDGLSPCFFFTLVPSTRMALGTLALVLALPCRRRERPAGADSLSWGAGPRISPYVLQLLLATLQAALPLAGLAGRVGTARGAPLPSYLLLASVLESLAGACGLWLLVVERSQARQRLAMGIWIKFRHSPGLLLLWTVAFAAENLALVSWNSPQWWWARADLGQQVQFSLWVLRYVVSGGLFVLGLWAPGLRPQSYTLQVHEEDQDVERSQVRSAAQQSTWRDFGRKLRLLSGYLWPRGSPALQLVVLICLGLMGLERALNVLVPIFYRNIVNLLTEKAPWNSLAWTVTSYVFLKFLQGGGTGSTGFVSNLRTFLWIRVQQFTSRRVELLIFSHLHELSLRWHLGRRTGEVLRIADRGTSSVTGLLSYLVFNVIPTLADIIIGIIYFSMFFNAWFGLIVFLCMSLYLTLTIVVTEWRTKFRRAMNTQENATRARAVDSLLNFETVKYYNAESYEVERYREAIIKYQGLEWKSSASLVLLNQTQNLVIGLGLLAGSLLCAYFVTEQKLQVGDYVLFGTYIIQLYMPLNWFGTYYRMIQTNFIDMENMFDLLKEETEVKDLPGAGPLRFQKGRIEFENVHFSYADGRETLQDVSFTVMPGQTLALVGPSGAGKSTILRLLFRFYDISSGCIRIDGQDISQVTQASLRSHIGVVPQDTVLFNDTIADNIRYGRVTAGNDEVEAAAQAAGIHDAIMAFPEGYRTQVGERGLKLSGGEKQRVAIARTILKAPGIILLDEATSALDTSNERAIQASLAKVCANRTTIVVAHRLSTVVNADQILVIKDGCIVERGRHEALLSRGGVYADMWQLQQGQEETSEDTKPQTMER

[15] = promoters of myeloid differentiation in arrested cells, primary screen, cell-based, GFP/MAC1 double positive, flow cytometry, validation set (AID 588685;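 active = differentiation response of at least 50%, scaled between solvent and reference control, from cells with both markers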;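 also: compound exposure lasts four days before antibody staining and flow analysis; 0% = DMSO wells and 100% = 5 µM fulvestrant positive control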); details: ER-HoxA9 marrow cells, stronger effect = higher value, normalized: vehicle 0, fulvestrant 100
[16] = compound autofluorescence in yeast s288c, dose response, artefact control for yeast TOR pathway GFP screen, s288c strain (AID 2757;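 active = fluorescence span over the dose series, or activity score, above about 33, limit read from the data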;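 also: thousands of bead-calibrated equivalent soluble fluorophore molecules from median cell fluorescence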); details: S. cerevisiae s288c, 520 nm autofluorescence, flow cytometry, 3 h; at 33 µM; stronger effect = higher value; zero means same as solvent-only cells

CCC(=C/c1sc2ccc3ccccc3c2[n+]1C)/C=C1\Sc2ccc3ccccc3c2N1C
active: GFP response vs DMSO [1] 2930% | GFP response vs DMSO [2] 285% | GFP response vs DMSO [4] 303%
inactive: GFP response vs DMSO [3] 451% | percent response vs DMSO [5] 98.8%

O=C(COc1cccnc1[N+](=O)[O-])Nc1ccc(Cl)cc1F
inactive: GFP response vs DMSO [1] 99.2% | GFP response vs DMSO [2] 101% | GFP response vs DMSO [3] 99.5% | GFP response vs DMSO [4] 103% | percent response vs DMSO [5] 97.4%

CCOc1ccccc1C(=O)NCCC(=O)O
60.3%: double positive events [6]
active: efflux inhibition (fraction of control) [13] 0.92
inactive: vesicle binding response [6] 64.9% | inhibition [7] -17.1% | aptamer binding inhibition [8] 1% | response [9] 12.6% | inhibition [10] 19.4% | response [11] 1.48% | binding (% of control) [12] 105% | inhibition [14] 13% | differentiation response [15] 16.9%

CNc1nc(N(C)C)nc(N(C)C)n1
62.1%: double positive events [6]
active: efflux inhibition (fraction of control) [13] 0.92
inactive: vesicle binding response [6] 64.3% | inhibition [7] -2.53% | aptamer binding inhibition [8] -1% | response [9] 8.29% | inhibition [10] 14.9% | response [11] 3.55% | binding (% of control) [12] 107% | inhibition [14] 11% | differentiation response [15] 41.3%

CCCCNc1c(-c2cccc(Sc3ccc(OC)cc3)c2)nc2ccccn12
inactive: GFP response vs DMSO [1] 138% | GFP response vs DMSO [2] 129% | GFP response vs DMSO [3] 92.7% | GFP response vs DMSO [4] 120% | percent response vs DMSO [5] 90.6%

CN1CCc2cccc3c2[C@H]1Cc1ccc(O)c(O)c1-3
inactive: vesicle binding response [6] 187% | inhibition [7] -17.1% | aptamer binding inhibition [8] 4% | response [9] 6.81% | inhibition [10] 3.9% | response [11] 2.95% | binding (% of control) [12] 94.3% | efflux inhibition (fraction of control) [13] 0.08 | inhibition [14] -1% | differentiation response [15] 20.8%
61%: double positive events [6]

CC(Oc1ccc2ccccc2c1)C(=O)NNC(=S)NC(=O)c1ccco1 (stereo unspecified)
active: GFP response vs DMSO [1] 312% | GFP response vs DMSO [2] 175% | GFP response vs DMSO [4] 187%
inactive: GFP response vs DMSO [3] 101% | percent response vs DMSO [5] 112% | fluorescence change (kMESF span) [16] 2.02

COC(=O)C[n+]1cccc2ccccc21
inactive: GFP response vs DMSO [1] 106% | GFP response vs DMSO [2] 103% | GFP response vs DMSO [3] 100% | GFP response vs DMSO [4] 118% | percent response vs DMSO [5] 105%

Clc1cccc(CN2COc3c(cc(Cl)c4cccnc34)C2)c1
inactive: GFP response vs DMSO [1] 127% | GFP response vs DMSO [2] 130% | GFP response vs DMSO [3] 101% | GFP response vs DMSO [4] 95% | percent response vs DMSO [5] 95.3% | fluorescence change (kMESF span) [16] 1.92

COc1cccc(/C=N/Nc2ncc(C(F)(F)F)cc2Cl)c1O
inactive: GFP response vs DMSO [2] 143% | GFP response vs DMSO [3] 102% | GFP response vs DMSO [4] 132% | percent response vs DMSO [5] 86.2% | fluorescence change (kMESF span) [16] 1.52
active: GFP response vs DMSO [1] 200%

COc1ccc2cc(-c3nc4ccccc4n3C)c(=O)oc2c1
inactive: vesicle binding response [6] 147% | inhibition [7] -9.79% | aptamer binding inhibition [8] 1% | response [9] -16.5% | response [11] -29.1% | binding (% of control) [12] 95.5% | efflux inhibition (fraction of control) [13] -0.2 | inhibition [14] 7% | differentiation response [15] 17.8%
65.4%: double positive events [6]

COc1ccc2nc(N3CCN(C(=O)c4ccc([N+](=O)[O-])o4)CC3)sc2c1
active: GFP response vs DMSO [1] 252% | GFP response vs DMSO [2] 255% | GFP response vs DMSO [4] 243%
inactive: GFP response vs DMSO [3] 87% | percent response vs DMSO [5] 87.3%

CN(Cc1ccccc1)C(=O)C(=O)c1cn(CC(=O)N2CCCC2)c2ccccc12
inactive: GFP response vs DMSO [1] 103% | GFP response vs DMSO [2] 96.1% | GFP response vs DMSO [3] 95% | GFP response vs DMSO [4] 103% | percent response vs DMSO [5] 98.3%

CCc1nnc(SCc2cccc(F)c2)nc1CC
inactive: GFP response vs DMSO [1] 104% | GFP response vs DMSO [2] 96.1% | GFP response vs DMSO [3] 95.5% | GFP response vs DMSO [4] 89% | percent response vs DMSO [5] 97.8%

C#CCOCCOCCOCCNc1nc(N2CCN(C(=O)CCCCCCCCCCNC(=O)[C@H](CCCCN)n3cc(C)nn3)CC2)nc(N2CCN(C(=O)CCCCCCCCCCNC(=O)[C@H](CO)n3cc(CCCSC)nn3)CC2)n1
inactive: GFP response vs DMSO [1] 109% | GFP response vs DMSO [2] 119% | GFP response vs DMSO [3] 97.6% | GFP response vs DMSO [4] 110% | percent response vs DMSO [5] 104%
